Drawing on PubChem BioAssay (EPA / NIEHS), this text covers outcome and AC50 for 5 compounds.

Records with an inconclusive call do not appear. Active and inactive are the calls of the source. The calls were made as follows, unless noted: active = hit-call score of the fitted dose curve at least 0.9, where 1 is the maximum; inactive = score below 0.9.

The target of experiment [1] is human Vitamin D Receptor (VDR), VDR (gene 7421) (UniProt P11473). The experiment is described as follows: ATG_VDR_TRANS: Attagene TRANS-FACTORIAL HepG2 Assay for human Vitamin D Receptor (VDR) (AID 2283022; active = hit-call score of the fitted dose curve at least 0.9, where 1 is the maximum). An outline of the steps:
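Steps: transfect HepG2 with GAL4-UAS-driven reporter constructs; dose compounds 24 h; isolate RNA, reverse-transcribe, PCR-amplify with 6-FAM-labelled primer extension and HpaI digestion; quantify fragments by capillary electrophoresis relative to DMSO.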

Experiment [2] can be described thus: BSK_3C_SRB: Viability Assessment in the BioMAP Diversity Plus: 3C Assay (AID 2283023).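 Also: fitted both ways against DMSO so a hit may be signal rise or drop.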 As to conditions: primary human endothelial cells (HUVEC). An outline of the steps: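 Absorbance at 560 nm of sulforhodamine B-stained (0.1%) total protein served as a cytotoxicity readout in human umbilical vein endothelial cells, 24 h after chemical treatment. Signal was fitted bidirectionally relative to DMSO.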

Read-out in experiment [3]: Matrix Metallopeptidase 1 (MMP1), MMP1 (gene 4312)
The experiment in a line: BSK_BE3C_MMP1: BioMAP Diversity Plus: BE3C Assay for Matrix Metallopeptidase 1 (MMP1) Biomarker Activity (AID 2283024). As to conditions: primary human bronchial epithelial cells; actives raise or lower the signal. An outline of the steps: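 ELISA measurement of MMP-1 after 24 h compound exposure of primary human bronchial epithelial cells. Changes in either direction fitted relative to DMSO; parallel SRB staining checked overt cytotoxicity.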

A short description of experiment [4]: BSK_3C_Vis: BioMAP Diversity Plus: 3C Assay for Morphology Visualization (AID 2283025).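 Also: fitted both ways so gain or loss versus DMSO counts.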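 As to AC50: light microscopy image of cell morphology used as background control.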 As to conditions: primary human endothelial cells (HUVEC). An outline of the steps:
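Light-microscopy visualization of HUVEC cultures at 24 h post-treatment, with DMSO as baseline for bidirectional fitting.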

Read-out in experiment [5]: Pselectin, SELP (gene 6403)
The experiment is described as follows: BSK_4H_Pselectin: BioMAP Diversity Plus: 4H Assay for Pselectin Biomarker Activity (AID 2283026). The following applies: primary human endothelial cells (HUVEC); actives raise or lower the signal. An outline of the steps: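 ELISA of surface P-selectin on HUVEC, 24 h after dosing, with parallel SRB staining (0.1% after 10% TCA fixation, 560 nm) for overt cytotoxicity. Activity fitted in both directions relative to DMSO.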

A short description of experiment [6]: BSK_4H_SRB: Viability Assessment in the BioMAP Diversity Plus: 4H Assay (AID 2283027).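 Also: cells exposed to compound for 24 h before staining.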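 As to AC50: curves fitted both ways versus DMSO so AC50 may be loss or gain.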 The following applies: primary human endothelial cells (HUVEC). An outline of the steps:
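Cytotoxicity readout: sulforhodamine B (0.1%) staining of total protein after 10% TCA fixation, measured at 560 nm in human umbilical vein endothelium at 24 h. DMSO set the baseline; fitting was bidirectional.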

Experiment [7] can be described thus: BSK_BE3C_SRB: Viability Assessment in the BioMAP Diversity Plus: BE3C Assay (AID 2283028).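 As to AC50: fitted both ways so AC50 may mark signal gain or loss versus DMSO.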 As to conditions: primary human bronchial epithelial cells. An outline of the steps:
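Cells (human bronchial epithelial, primary) are treated with chemicals, and after 24 h the parallel cultures are fixed in 10% TCA. These are then stained with 0.1% SRB and read at 560 nm. Gain or loss of signal is fitted relative to DMSO.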

Read-out in experiment [8]: Thrombomodulin, THBD (gene 7056)
The experiment in a line: BSK_3C_Thrombomodulin: BioMAP Diversity Plus: 3C Assay for Thrombomodulin Biomarker Activity (AID 2283029). As to conditions: primary human endothelial cells (HUVEC); actives raise or lower the signal. An outline of the steps: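 ELISA measurement of thrombomodulin on HUVEC surface 24 h after chemical dosing; activity fitted in both directions relative to DMSO vehicle.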

Read-out in experiment [9]: Urokinase-type plasminogen activator receptor (uPAR), PLAUR (gene 5329)
The experiment is described as follows: BSK_4H_uPAR: BioMAP Diversity Plus: 4H Assay for Urokinase-type plasminogen activator receptor (uPAR) Biomarker Activity (AID 2283030). The following applies: primary human endothelial cells (HUVEC); actives raise or lower the signal. An outline of the steps: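 Cell-surface uPAR ELISA signal, measured 24 h after dosing human umbilical vein endothelial cells, was analyzed with bidirectional fitting relative to DMSO. Parallel SRB staining of total protein tracked overt cytotoxicity.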

Read-out in experiment [10]: Vascular endothelial growth factor receptor 2 (Homo sapiens) (UniProt P35968)
The experiment is described as follows: BSK_4H_VEGFRII: BioMAP Diversity Plus: 4H Assay for Vascular endothelial growth factor receptor 2 (VEGFR2) Biomarker Activity (AID 2283031). As to conditions: primary human endothelial cells (HUVEC); actives raise or lower the signal. An outline of the steps: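 ELISA read-out of VEGFRII in primary human umbilical vein endothelium, taken 24 h after chemical treatment. Responses are expressed relative to DMSO, with bidirectional fitting.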

Read-out in experiment [11]: Vascular cell adhesion molecule 1 (VCAM1), VCAM1 (gene 7412)
The experiment in a line: BSK_4H_VCAM1: BioMAP Diversity Plus: 4H Assay for Vascular cell adhesion molecule 1 (VCAM1) Biomarker Activity (AID 2283033).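 As to outcome: cell-surface VCAM-1 protein measured by ELISA.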 As to conditions: primary human endothelial cells (HUVEC); actives raise or lower the signal. An outline of the steps:
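VCAM-1 ELISA read 24 h after chemical dosing of HUVEC in the BioMAP 4H system, with gain or loss of signal fitted relative to DMSO. Parallel SRB staining (560 nm) checked overt cytotoxicity.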

Read-out in experiment [12]: Interferon-gamma inducible Protein 10 (IP10), CXCL10 (gene 3627)
The experiment in a line: BSK_BE3C_IP10: BioMAP Diversity Plus: BE3C Assay for Interferon-gamma inducible Protein 10 (IP10) Biomarker Activity (AID 2283034). As to conditions: primary human bronchial epithelial cells; actives raise or lower the signal. An outline of the steps:
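IP-10 quantified by ELISA in human primary bronchial epithelial cell cultures at 24 hours post-dosing. Gain or loss of signal fitted relative to DMSO; parallel SRB staining assessed overt cytotoxicity.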

Read-out in experiment [13]: Monokine induced gamma interferon (MIG), CXCL9 (gene 4283)
The experiment is described as follows: BSK_BE3C_MIG: BioMAP Diversity Plus: BE3C Assay for Monokine induced gamma interferon (MIG) Biomarker Activity (AID 2283035). The following applies: primary human bronchial epithelial cells; actives raise or lower the signal. An outline of the steps:
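hu bronchial epithelial 1° cells, 24 h cpd; MIG by ELISA; bidirectional fit, DMSO = baseline.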

Read-out in experiment [14]: Transforming growth factor beta 1 (TGFb1), TGFB1 (gene 7040)
The experiment is described as follows: BSK_BE3C_TGFb1: BioMAP Diversity Plus: BE3C Assay for Transforming growth factor beta 1 (TGFb1) Biomarker Activity (AID 2283036;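 as to outcome: TGF-b1 protein level measured by ELISA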). The following applies: primary human bronchial epithelial cells; actives raise or lower the signal. An outline of the steps:
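ELISA readout of TGF-b1 from human lung bronchial epithelial primary cells, taken 24 h post-treatment. Gain or loss of signal fitted relative to DMSO baseline, with parallel SRB staining for overt cytotoxicity.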

Read-out in experiment [15]: Plasminogen activator inhibitor-1 (PAI1), SERPINE1 (gene 5054)
The experiment in a line: BSK_BE3C_PAI1: BioMAP Diversity Plus: BE3C Assay for Plasminogen activator inhibitor-1 (PAI1) Biomarker Activity (AID 2283037). As to conditions: primary human bronchial epithelial cells; actives raise or lower the signal. An outline of the steps:
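PAI-1 was measured by ELISA in human primary bronchial epithelial cultures 24 h after chemical dosing, with cytotoxicity checked by SRB total-protein staining in parallel cultures. Activity was fitted in both directions relative to DMSO.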

Read-out in experiment [16]: urokinase plasminogen activator (uPA), PLAU (gene 5328)
The experiment is described as follows: BSK_BE3C_uPA: BioMAP Diversity Plus: BE3C Assay for urokinase plasminogen activator (uPA) Biomarker Activity (AID 2283038).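 As to outcome: uPA protein level quantified by ELISA in cell cultures; uPA read one day after compound addition.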 The following applies: primary human bronchial epithelial cells; actives raise or lower the signal. An outline of the steps: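 Bronchial epithelial cells (human, primary); chemical 24 h; uPA by ELISA; bidirectional fit vs DMSO. SRB (0.1%, after 10% TCA fixation, 560 nm) in parallel cultures for cytotoxicity.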

Read-out in experiment [17]: Urokinase-type plasminogen activator receptor (uPAR), PLAUR (gene 5329)
The experiment is described as follows: BSK_BE3C_uPAR: BioMAP Diversity Plus: BE3C Assay for Urokinase-type plasminogen activator receptor (uPAR) Biomarker Activity (AID 2283039).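 As to outcome: cells exposed to compound for one day before measurement.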 The following applies: primary human bronchial epithelial cells; actives raise or lower the signal. An outline of the steps: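 uPAR levels were measured by ELISA after 24 h compound treatment of primary human bronchial epithelial cells, fitted in both directions relative to DMSO. Parallel SRB staining served as the cytotoxicity read-out.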

Read-out in experiment [18]: Interleukin-6 (IL6), IL6 (gene 3569)
The experiment in a line: BSK_CASM3C_IL6: BioMAP Diversity Plus: CASM3C Assay for Interleukin-6 (IL6) Biomarker Activity for (AID 2283040). As to conditions: primary human coronary artery smooth muscle cells; actives raise or lower the signal.

Read-out in experiment [19]: Tissue plasminogen activator (tPA), PLAT (gene 5327)
The experiment is described as follows: BSK_BE3C_tPA: BioMAP Diversity Plus: BE3C Assay for Tissue plasminogen activator (tPA) Biomarker Activity (AID 2283041).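 As to outcome: tPA level quantified by ELISA one day after compound addition.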 The following applies: primary human bronchial epithelial cells; actives raise or lower the signal. An outline of the steps:
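tPA measured by ELISA 24 h after dosing human primary bronchial epithelial cells (BE3C system). Changes in either direction were fitted against DMSO. Parallel cultures were stained with SRB to flag overt cytotoxicity.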

Read-out in experiment [20]: Human Leukocyte Antigen - DR isotype (HLADR), HLA-DRA (gene 3122)
The experiment is described as follows: BSK_BE3C_HLADR: BioMAP Diversity Plus: BE3C Assay for Human Leukocyte Antigen - DR isotype (HLADR) Biomarker Activity (AID 2283032). The following applies: primary human bronchial epithelial cells; actives raise or lower the signal. An outline of the steps: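 Cell-surface HLA-DR ELISA readout at 24 h after dosing in the BE3C primary human lung bronchial epithelial system; gain or loss of signal against DMSO, with parallel sulforhodamine B staining of total protein for overt cytotoxicity.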

Sequence of human Vitamin D Receptor (VDR), VDR (gene 7421) (P11473 whole entry, looked up, the tested form may be a part): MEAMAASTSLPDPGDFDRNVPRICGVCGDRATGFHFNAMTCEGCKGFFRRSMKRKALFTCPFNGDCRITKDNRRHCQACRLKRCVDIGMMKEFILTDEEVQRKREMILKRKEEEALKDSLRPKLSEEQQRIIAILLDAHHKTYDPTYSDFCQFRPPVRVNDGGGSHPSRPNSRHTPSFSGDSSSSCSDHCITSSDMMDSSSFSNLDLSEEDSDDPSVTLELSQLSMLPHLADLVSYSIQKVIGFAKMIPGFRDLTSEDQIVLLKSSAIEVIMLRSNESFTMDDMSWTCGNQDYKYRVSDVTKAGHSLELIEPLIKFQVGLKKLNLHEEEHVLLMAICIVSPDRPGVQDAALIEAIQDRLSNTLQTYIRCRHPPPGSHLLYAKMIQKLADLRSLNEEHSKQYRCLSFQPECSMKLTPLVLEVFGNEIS

In general, AC50 refers to the midpoint of the concentration-response curve, whichever way the signal moves. Turning to `CC(C)(c1cc(Br)c(O)c(Br)c1)c1cc(Br)c(O)c(Br)c1`, the outcome in experiment [1], in experiment [10] and in [18] was inactive. The half-maximal activity concentration (AC50) was 29.6 µM (active) in experiment [2]; 9.3 µM (active) in experiment [3]; 37.8 µM (active) in experiment [4]; 30.2 µM (active) in experiment [5]; 28.7 µM (active) in [6]; 5.06 µM (active) in experiment [7]. Also, the AC50 in experiment [8] is 8.15 µM (active); in [9], 28.9 µM (active); in experiment [11] it was 29.6 µM (active); in [12] it was 6.45 µM (active); in [13] it was 9.16 µM (active); in experiment [14], 5.15 µM (active). Besides, the concentration at half-maximal activity (AC50) in experiment [15] is 4.89 µM (active); in experiment [16] it was 9.34 µM (active); in experiment [17], 9.25 µM (active); in [19] it was 3.37 µM (active).
As to `CCCCOC(=O)CC(CC(=O)OCCCC)(OC(C)=O)C(=O)OCCCC`, the compound was classed as inactive in experiment [1], in experiment [2], in experiment [3], in experiment [4], in experiment [5] and in experiment [6]. The result in experiment [7], in experiment [8], in [9], in experiment [10], in [11] and in experiment [12] was inactive. Also, the result in experiment [13], in experiment [14], in experiment [15], in experiment [16], in experiment [18] and in experiment [19] was inactive. The AC50 in [20] was 20 µM (active).
Consider `c1ccc(C[n+]2cccc3ccccc32)cc1`, for which the outcome in [1], in experiment [2], in experiment [3], in experiment [4], in experiment [5] and in experiment [6] was inactive. Moreover, the outcome in experiment [7], in experiment [8], in experiment [9], in experiment [10], in experiment [20] and in [11] was inactive. In addition, the outcome in experiment [13], in experiment [14], in [15], in [16], in experiment [17] and in experiment [18] was inactive. For the same compound, in [12], the AC50 was 30.2 µM (active).
As to `CCCCCCCCN(C)CCCCCCCC`, the call in experiment [1], in [2], in experiment [3], in [4], in experiment [5] and in experiment [6] was inactive. In addition, the result in experiment [7], in [8], in [9], in [10], in [20] and in experiment [11] was inactive. Besides, the outcome in experiment [12], in [13], in [14], in [15], in [16] and in experiment [17] was inactive. Moreover, the result in experiment [18] and in experiment [19] was inactive.
For `CC(O)CC(C)(C)O` (configuration not stated), the call in experiment [1], in [2], in [3], in [4], in experiment [5] and in experiment [6] was inactive. The outcome in experiment [7], in experiment [8], in experiment [9], in [10], in experiment [20] and in experiment [11] was inactive. Moreover, the result in experiment [12], in [13], in [14], in experiment [15], in [16] and in experiment [17] was inactive. Further, the result in [18] and in experiment [19] was inactive.
